MITF TRPM1 HTS: activators of MITF-driven TRPM1 promoter activity in SK-MEL-5 cells. SK-MEL-5 TRPM1-promoter luciferase, 24 h; % of positive control, neutral wells = 0. activation, % at 12.5 µM. 300,000 tested, 0.75% active. AID 588334;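 active = mean activation of at least 80% with every replicate also reaching 80%; inconclusive = mean reaches 80% but some replicate falls short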;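 note: 0% = neutral control wells and 100% = parthenolide positive control wells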
Glyco luc inh: N-linked glycosylation inhibition | 360,000 tested, 0.23% active | AID 588692 | D54 ERlucT glycosylation luciferase reporter, 24 h; percent of 100 nM tunicamycin response | reporter increase, % at 12.5 µM;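 active = mean luciferase reporter signal, scaled so untreated is 0 and the glycosylation-blocking control 100, at or above a set limit in every replicate; inconclusive = mean reaches the limit but not every replicate does; inactive = mean below the limit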;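 note: luciferase carries N-glycosylation sites so blocking glycosylation raises the light; 0% = median of neutral control wells and 100% = median of 100 nM tunicamycin wells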
Wnt act: Wnt/beta-catenin pathway activation; AID 743398; Wnt/beta-catenin reporter cell assay, activator, plate reader; activation, % at 9.35 µM; 300,000 tested, 1.2% active; in the data active = activation above about 30%, passing the limit was not always enough; inconclusive = no clear call, values can overlap the other calls;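 note: 0% = neutral control wells and 100% = positive control wells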
PfHsp90 yeast 2: reduces growth (ATP signal) of yeast expressing P. falciparum Hsp90. S. cerevisiae expressing PfHsp90, BacTiter-Glo ATP, 48 h; yeast lacking PDR1 and PDR3 efflux regulators. inhibition, % at 9.4 µM. 310,000 tested, 0.32% active;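 active = every replicate shows inhibition above about 80%, whatever the replicate mean, limit read from the data; inconclusive = mean inhibition reaches the set limit but some replicate falls short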;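 note: 0% = DMSO neutral controls and 100% = 20 µM radicicol positive controls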
NSD2 HMT inh: inhibitors of human histone methyltransferase NSD2. O96028. NSD2 peptide methylation, AlphaScreen, 120 min. inhibition, % at 12.5 µM. 310,000 tested, 0.54% active. AID 743445; in the data active = inhibition above about 50%
Target sequence (O96028 whole entry, looked up): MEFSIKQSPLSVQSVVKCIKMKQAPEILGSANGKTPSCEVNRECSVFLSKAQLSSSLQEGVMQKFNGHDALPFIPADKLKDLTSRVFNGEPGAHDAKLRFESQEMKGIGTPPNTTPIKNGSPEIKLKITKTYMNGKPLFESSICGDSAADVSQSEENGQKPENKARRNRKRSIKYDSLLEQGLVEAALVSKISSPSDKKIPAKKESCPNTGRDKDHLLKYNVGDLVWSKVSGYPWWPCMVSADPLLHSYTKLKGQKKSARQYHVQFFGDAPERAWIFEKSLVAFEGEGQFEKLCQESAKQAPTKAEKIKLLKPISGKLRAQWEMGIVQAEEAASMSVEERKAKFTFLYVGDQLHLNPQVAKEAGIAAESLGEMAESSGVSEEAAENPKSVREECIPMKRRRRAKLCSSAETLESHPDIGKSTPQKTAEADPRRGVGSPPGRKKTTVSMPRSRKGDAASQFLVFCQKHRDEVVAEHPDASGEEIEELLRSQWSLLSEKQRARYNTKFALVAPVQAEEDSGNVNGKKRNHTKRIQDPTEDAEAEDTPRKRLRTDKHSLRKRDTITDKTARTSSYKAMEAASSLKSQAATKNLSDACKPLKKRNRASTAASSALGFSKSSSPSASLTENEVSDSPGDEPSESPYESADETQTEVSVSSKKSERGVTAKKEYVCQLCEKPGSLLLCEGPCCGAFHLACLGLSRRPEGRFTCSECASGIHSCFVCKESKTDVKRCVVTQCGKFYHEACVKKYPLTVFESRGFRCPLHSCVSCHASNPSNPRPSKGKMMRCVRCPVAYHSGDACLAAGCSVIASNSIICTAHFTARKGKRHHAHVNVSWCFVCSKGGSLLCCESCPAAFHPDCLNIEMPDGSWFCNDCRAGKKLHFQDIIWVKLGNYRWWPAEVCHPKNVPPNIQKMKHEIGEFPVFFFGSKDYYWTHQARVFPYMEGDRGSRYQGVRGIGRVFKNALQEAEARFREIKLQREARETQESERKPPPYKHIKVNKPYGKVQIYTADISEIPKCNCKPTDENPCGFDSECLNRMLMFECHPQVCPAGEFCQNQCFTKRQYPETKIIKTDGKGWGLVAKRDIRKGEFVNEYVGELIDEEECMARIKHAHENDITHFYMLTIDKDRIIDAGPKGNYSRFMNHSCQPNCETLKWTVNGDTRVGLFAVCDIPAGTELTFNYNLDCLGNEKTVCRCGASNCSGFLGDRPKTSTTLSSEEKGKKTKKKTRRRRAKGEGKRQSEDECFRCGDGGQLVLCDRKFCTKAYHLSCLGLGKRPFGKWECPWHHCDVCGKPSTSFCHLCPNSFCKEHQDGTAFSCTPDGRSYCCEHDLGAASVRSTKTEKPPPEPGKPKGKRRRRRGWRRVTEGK
MITF TRPM1 inh: reduces MITF-dependent TRPM1 promoter luciferase signal; 330,000 tested, 0.83% active; inhibition, % at 12.5 µM; AID 488899; SK-MEL-5 TRPM1 promoter luciferase, 24 h;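 active = mean inhibition across replicates of 60% or more, whatever share of single replicates reaches that level; inconclusive = some that reach 60%, reason not given; inactive = mean inhibition across replicates below 60%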
Starred values were filed as active, the others as inactive; u = inconclusive; x = not tested or not shown. A selection: hits, their analogues and other compounds. The true share with any hit is near 2.9%.

SMILES | MITF TRPM1 HTS | Glyco luc inh | Wnt act | PfHsp90 yeast 2 | NSD2 HMT inh | MITF TRPM1 inh
CCOc1ccc(-c2ccc(SC)nn2)cc1 | -61.6 | -21.8 | -6.8 | 45.4 | -5.2 | 62.1*
Cc1ccc(NC2=C(Cl)C(=O)c3ccccc3C2=O)cc1 | -103.1 | -5.6 | -12.2 | 11.2 | 0.6 | 103.5*
N/C(=N\OC(=O)c1cccs1)c1ccc(Cl)cc1 | x | -2.0 | 56.5* | x | -4.3 | x
COc1ccccc1NS(=O)(=O)c1cc(C(=O)N2CCN(C/C=C/c3ccccc3)CC2)ccc1C | -8.4 | 2.4 | -0.2 | 21.5 | 18.8 | 8.1
CCOc1ccc(OCc2ccc(C(=O)OCc3ccccn3)o2)cc1 | 4.9 | -3.5 | 32.9* | -11.1 | x | -3.0
CSc1ncccc1C(=O)OCC(=O)c1cc(C)n(C)c1C | 91.7* | -7.1 | 53.5* | -11.7 | 0.9 | -86.4
COc1ccc(NC(=O)c2cc(C)on2)cc1 | 75.3 | -3.1 | 34.0* | 2.4 | -2.2 | -71.2
O=[N+]([O-])c1c(O)c(Cl)cc(Cl)c1Cl (tested in a mixture with another compound) | -1.9 | 1.6 | -1.3 | x | 0.5 | 5.5
CC(C)[C@H](NC(=O)OC(C)(C)C)c1nnc(S(=O)(=O)Cc2c(F)cccc2Cl)o1 | -97.8 | -17.7 | -2.7 | -42.7 | 0.7 | 99.1*
S=C(Nc1ccccc1Cl)N1CCC(c2ccccc2)C1 (stereo not given) | 38.7 | -0.3 | 16.2 | 13.3 | -0.4 | -40.6
Nc1[nH]c(C(=O)c2ccccc2)c(-c2cc(F)ccc2Br)c1C(=O)NCCc1c[nH]c2ccccc12 | x | x | -1.6 | x | x | x
Cc1cc(/C=C(\C#N)c2nc3ccccc3[nH]2)c(C)n1C | 63.1 | 5.7 | 83.8* | -9.6 | 0.9 | -57.4
CCOc1cc(/C=C/C(=O)OCC(=O)NCc2ccco2)cc(Cl)c1OC | -4.6 | 3.0 | -0.1 | x | -0.7 | 6.3
N#Cc1ccccc1Cn1cc(/C=C/[N+](=O)[O-])c2ccccc21 | -90.9 | -11.2 | 17.6 | 10.5 | -1.4 | 91.0*
O=C(Cn1c(-c2cncs2)nc2ccccc21)NCc1cccs1 | x | x | x | x | -0.7 | x
C=CCc1c(C)c(C#N)c2nc3ccccc3n2c1NCCN(C)C | -0.8 | 2.2 | x | 108.8* | -3.7 | -0.5
Cc1ccnc(NC(=O)C2CC(=O)N(Cc3ccccc3)C2)c1 (stereo not given) | 90.4* | -9.9 | u | -9.0 | -6.3 | -80.3
O=C(COc1ccc2ccccc2c1Br)Nc1ccncc1 | 39.8 | 8.8 | 4.2 | -2.5 | 3.2 | -39.6
COc1cccc(-c2nnc(SCC(=O)N(C(C)C)C(C)C)o2)c1 | 23.7 | -4.1 | 50.5* | x | -1.6 | -18.1
COC(=O)c1ccc(CN2C(=O)[C@]3(OCCC=C[C@H]3C)c3ccccc32)cc1 | x | x | -1.0 | x | -2.6 | x
CCCC(=O)N=C1SC2CS(=O)(=O)CC2N1c1ccc(-c2nc3ccc(C)cc3s2)cc1 (stereo not given) | 57.1 | -1.5 | 33.7* | -8.4 | 1.1 | -55.4
Cc1noc(C)c1COc1ccccc1C(=O)N(C)Cc1ccco1 | -0.6 | 1.4 | 37.8* | 7.1 | 0.8 | 2.3
COc1ccc(-c2nnc(-c3ccc(N)cc3)o2)cc1 | x | -3.3 | 53.0* | x | 8.6 | -35.8
CN(C)S(=O)(=O)c1cccc(NC(=S)N/N=C/c2cc(Br)ccc2O)c1 | -65.5 | -9.5 | 0.6 | -7.1 | -4.7 | 66.8*
CC(C)C(=O)Nc1ccc(C(=O)NNC(=O)c2ccco2)cc1 | 2.8 | 0.1 | x | -8.9 | 7.3 | 4.6
SMILES | MITF TRPM1 HTS | Glyco luc inh | Wnt act | PfHsp90 yeast 2 | NSD2 HMT inh | MITF TRPM1 inh
c1ccc(C2=NN(c3ccccc3)CC2)cc1 | 87.9* | -4.1 | 50.3* | 7.3 | 6.2 | -83.0
CCC(=C(c1ccc(OC)cc1)c1ccc(OC)cc1)c1cn(CC(O)CN2CCN(C)CC2)c2ccccc12 (stereo not given) | -85.9 | -2.6 | x | -16.2 | 15.7 | 85.8*
CCn1c(O)c(N=NC(=O)CNC(=O)Cc2ccccc2)c2ccccc21 | -10.8 | 1.7 | -1.2 | -23.7 | -2.2 | 12.0
CCN=C1NC(CCc2ccccc2)C(C(=O)OC)=C(C)N1Cc1ccc(C(F)(F)F)cc1 (stereo not given) | x | x | 0.9 | x | 0.1 | x
CSc1nnc2sc3cc(C)ccc3n12 | x | 5.8 | 15.6 | x | -1.1 | x
CCN1CCN(CCCNC(=O)C2CCN(c3nnc(-n4cccc4)s3)CC2)CC1 | 3.2 | -0.6 | -1.8 | -0.4 | 1.0 | 1.8
CC(=O)Oc1ccc(C)cc1-n1nc2ccccc2n1 | x | -3.8 | 77.5* | x | -3.3 | -64.2
Cc1ccc2c(C)c(C(=O)N(C)C(C)c3ccon3)oc2c1C (stereo not given) | 108.9* | 1.6 | u | -5.9 | -0.6 | -107.7
CCc1c(Cc2cccc(F)c2)ncn1CCc1ccccc1OC | x | x | -6.4 | x | x | x
CC1(C(=O)Nc2cnc3ccccc3c2)CCN1CCOc1ccccc1 (stereo not given) | x | -0.3 | -2.8 | x | -4.5 | x
CCN1CCN(Cc2ccc(NC(=O)c3cc(NC(=O)c4nccnc4N)cc(OC)c3)cc2C(F)(F)F)CC1 | -71.7 | -8.2 | -2.8 | -1.1 | x | 73.1*
COC(=O)CCC/C=C1\SC[C@@H](NC(=O)c2ccccc2)C1NC(C)=O (stereo not given in full) | -14.2 | 1.0 | -3.3 | 2.3 | -0.7 | 12.0
Cc1nn2c(-c3ccccc3)ccnc2c1-c1ccccc1 | u | -2.1 | 40.4* | 63.5 | 0.4 | -88.3
CCOC(=O)N1CCN(C(=O)C[C@H]2C[C@@]3(C(=O)OC)C(=C[C@H](C(C)(C)C)O[C@@H]3C)N(Cc3ccccc3)C2=O)CC1 | x | x | -2.7 | x | x | x
OC[C@H]1O[C@@H](c2nc(-c3ccc(Br)cc3)no2)C[C@@H]1O | x | -2.7 | 26.7 | x | x | x
Cc1ccc(N=Nc2ccc(O)cc2)c(Br)c1 | x | -10.2 | 22.3 | 115.6* | 10.4 | -78.5
Cc1ccccc1Nc1c(-c2ccc(N3CCOCC3)cc2)nc2cnccn12 | 35.8 | -8.9 | 33.1* | -7.1 | -7.0 | -35.9
O=C(CCCCCCC(=O)Nc1ccccc1)NO | -84.2 | 858.4* | 245.5* | 3.8 | x | 84.2*
Cc1ccc(-n2c(SCC(=O)c3ccc(O)c(O)c3)nnc2-c2ccccc2)cc1 | x | x | x | x | 1.6 | x
Cc1cc(C)cc(NC(=O)c2ccc([N+](=O)[O-])o2)c1 | -64.4 | 3.7 | 0.0 | -58.4 | -1.1 | 65.2*
Cc1cc(-c2nnc(SCC(=O)Nc3cccc4ccccc34)n2N)n[nH]1 | x | x | x | x | 0.9 | x
Cn1c(N)c(C(=O)CSc2nnc3n2CCCCC3)c(=O)n(C)c1=O | 7.8 | 2.6 | 5.4 | 4.1 | -0.7 | -8.7
COc1cc2c(cc1NC(=O)c1ccccc1-c1ccccc1C(=O)O)-c1ccccc1C2 | x | -0.1 | -3.1 | x | -0.3 | x
CCOc1ccc2c(c1)C(C)=CC(C)(C)N2S(=O)(=O)c1ccc(C)cc1 | -74.3 | 8.1 | -0.8 | 8.9 | 1.4 | 74.9*
Cc1ccc(-c2nnc(-c3cccnc3)o2)cc1 | u | -2.5 | 27.2 | 4.1 | 1.4 | -74.3
Cc1cc(N2C(=O)C=CC2=O)c([N+](=O)[O-])cc1C | -28.6 | -6.0 | x | 117.0* | x | 32.0
